# Only a selection was taken, and the strongest signals are over-represented in it overall.
# B1: OS9 (Arabidopsis thaliana) (protein)
# chain: MRGSHHHHHHGMASMTGGQQMGRDLYDDDDKSRLQIFPAHLVGTFSRNNREPKYKIEFLPEDSPFHPGDNLESMVMLDKHGNRFLCYLPKEEKATSGWTSSQQNISTVMMETQQLVKLKTPDELLQPLSEKCLFRQEGWWSYEFCHQKYVRQLHVEDENKIVQEFFLGTFDPEATAAFNQTVSDASTDASQRYHSHVYTNGTTCDLTGSPREVEVRFVCAETRAMVTSITELSTCKYALTVQCPTLCKHPLFQLEKPVSHTIHCNAIPVEEDATRNKEEQAVDESPKMIADS
# Tests used:
# Experiment in all cases: glycan array binding signal (z-score within array); higher = stronger binding
# Settings in all cases: glycan notation: IUPAC condensed, linker removed
# Fuc(a1-2)Gal(b1-3)GlcNAc = target: Fuc(a1-2)Gal(b1-3)GlcNAc
# Procedure, shortened: (§1)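 Glycan array data were curated from 3228 arrays in the Consortium for Functional Glycomics database and kept only where the protein sequence was available. Glycan names were converted to IUPAC-condensed notation, and columns mapping to the same glycan were averaged. The binding signal is a within-array Z-score, averaged across arrays of the same protein sequence at different concentrations or buffers and across linkers. Negative Z-scores can be read as non-binding.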
# [1] = target: Fuc(a1-2)Gal(b1-3)GlcNAc(b1-3)[Gal(b1-4)GlcNAc(b1-6)]Gal(b1-4)Glc
# Procedure, shortened: as §1
# [2] = target: Fuc(a1-2)Gal(b1-4)[Fuc(a1-3)]GlcNAc(b1-2)Man(a1-3)[Fuc(a1-2)Gal(b1-4)[Fuc(a1-3)]GlcNAc(b1-2)Man(a1-6)]Man(b1-4)GlcNAc(b1-4)[Fuc(a1-6)]GlcNAc
# Procedure, shortened: as §1
# [3] = target: Fuc(a1-2)Gal(b1-4)[Fuc(a1-3)]GlcNAc(b1-3)Gal(b1-4)[Fuc(a1-3)]GlcNAc(b1-3)Gal(b1-4)[Fuc(a1-3)]GlcNAc
# Procedure, shortened: as §1
# [4] = target: Fuc(a1-2)[Gal(a1-3)]Gal(b1-4)GlcNAc(b1-2)Man(a1-3)[Fuc(a1-2)[Gal(a1-3)]Gal(b1-4)GlcNAc(b1-2)Man(a1-6)]Man(b1-4)GlcNAc(b1-4)GlcNAc
# Procedure, shortened: as §1
# [5] = target: Fuc(a1-2)[Gal(a1-3)]Gal(b1-4)GlcNAc(b1-6)GalNAc
# Procedure, shortened: as §1
# [6] = target: Fuc(a1-2)[GalNAc(a1-3)]Gal(b1-4)GlcNAc
# Procedure, shortened: as §1
# [7] = target: Fuc(a1-3)[Gal(b1-4)]GlcNAc(b1-3)Gal(b1-4)[Fuc(a1-3)]GlcNAc(b1-3)Gal(b1-4)[Fuc(a1-3)]GlcNAc
# Procedure, shortened: as §1
# [8] = target: Fuc(a1-3)[Gal(b1-4)]GlcNAc6S
# Procedure, shortened: as §1
# [9] = target: Fuc(a1-3)[Gal3S(b1-4)]GlcNAc
# Procedure, shortened: as §1
# [10] = target: Fuc(a1-3)[Gal3S(b1-4)]GlcNAc6S
# Procedure, shortened: as §1
# [11] = target: Fuc(a1-3)[GalNAc(b1-4)]GlcNAc
# Procedure, shortened: as §1
# Gal(a1-3)Gal(b1-4)GlcNAc = target: Gal(a1-3)Gal(b1-4)GlcNAc
# Procedure, shortened: as §1
# [12] = target: Gal(a1-3)Gal(b1-4)GlcNAc(b1-6)GalNAc
# Procedure, shortened: as §1
# Gal(a1-4)Gal(b1-4)Glc = target: Gal(a1-4)Gal(b1-4)Glc
# Procedure, shortened: as §1
# Gal(b1-3)GalNAc = target: Gal(b1-3)GalNAc
# Procedure, shortened: as §1
# Gal(b1-3)GalNAc(b1-3)Gal = target: Gal(b1-3)GalNAc(b1-3)Gal
# Procedure, shortened: as §1
# [13] = target: Gal(b1-3)GlcNAc(a1-3)Gal(b1-4)GlcNAc
# Procedure, shortened: as §1
# [14] = target: Gal(b1-3)GlcNAc(b1-2)Man(a1-3)[Gal(b1-3)GlcNAc(b1-2)Man(a1-6)]Man(b1-4)GlcNAc(b1-4)[Fuc(a1-6)]GlcNAc
# Procedure, shortened: as §1
# [15] = target: Gal(b1-3)GlcNAc(b1-3)Gal(b1-4)GlcNAc(b1-3)Gal(b1-4)GlcNAc(b1-2)[Gal(b1-3)GlcNAc(b1-3)Gal(b1-4)GlcNAc(b1-3)Gal(b1-4)GlcNAc(b1-6)]Man(a1-6)[Gal(b1-3)GlcNAc(b1-3)Gal(b1-4)GlcNAc(b1-3)Gal(b1-4)GlcNAc(b1-2)Man(a1-3)]Man(b1-4)GlcNAc(b1-4)[Fuc(a1-6)]GlcNAc
# Procedure, shortened: as §1
# [16] = target: Gal(b1-3)GlcNAc(b1-6)[Gal(b1-3)]GalNAc
# Procedure, shortened: as §1
# [17] = target: Gal(b1-3)[Fuc(a1-4)]GlcNAc(b1-2)Man(a1-3)[Gal(b1-3)[Fuc(a1-4)]GlcNAc(b1-2)Man(a1-6)]Man(b1-4)GlcNAc(b1-4)[Fuc(a1-6)]GlcNAc
# Procedure, shortened: as §1
# [18] = target: Gal(b1-4)GlcNAc(b1-2)[Gal(b1-4)GlcNAc(b1-6)]Man(a1-6)[GlcNAc(b1-4)][Gal(b1-4)GlcNAc(b1-2)Man(a1-3)]Man(b1-4)GlcNAc(b1-4)GlcNAc
# Procedure, shortened: as §1
# [19] = target: Gal(b1-4)GlcNAc(b1-3)Gal(b1-4)GlcNAc(b1-3)Gal(b1-4)GlcNAc(b1-3)Gal(b1-4)GlcNAc(b1-3)Gal(b1-4)GlcNAc(b1-3)Gal(b1-4)GlcNAc(b1-2)Man(a1-3)[Gal(b1-4)GlcNAc(b1-3)Gal(b1-4)GlcNAc(b1-3)Gal(b1-4)GlcNAc(b1-3)Gal(b1-4)GlcNAc(b1-3)Gal(b1-4)GlcNAc(b1-3)Gal(b1-4)GlcNAc(b1-2)Man(a1-6)]Man(b1-4)GlcNAc(b1-4)GlcNAc
# Procedure, shortened: as §1
# [20] = target: Gal(b1-4)GlcNAc(b1-3)[Gal(b1-4)GlcNAc(b1-6)]Gal(b1-4)GlcNAc
# Procedure, shortened: as §1
# Gal3S(b1-4)Glc6S = target: Gal3S(b1-4)Glc6S
# Procedure, shortened: as §1
# GalNAc(a1-3)Gal = target: GalNAc(a1-3)Gal
# Procedure, shortened: as §1
# GalNAc(b1-3)GalNAc = target: GalNAc(b1-3)GalNAc
# Procedure, shortened: as §1
# GalNAc(b1-4)Gal(b1-4)Glc = target: GalNAc(b1-4)Gal(b1-4)Glc
# Procedure, shortened: as §1
# [21] = target: GalNAc(b1-4)GlcNAc(b1-2)Man
# Procedure, shortened: as §1
binder,measurement,setting,value
B1,glycan array binding signal (z-score),Fuc(a1-2)Gal(b1-3)GlcNAc,-0.466
same,glycan array binding signal (z-score),[1],2.66
same,glycan array binding signal (z-score),[2],-0.608
same,glycan array binding signal (z-score),[3],4.22
same,glycan array binding signal (z-score),[4],3.36
same,glycan array binding signal (z-score),[5],0.051
same,glycan array binding signal (z-score),[6],-0.828
same,glycan array binding signal (z-score),[7],-0.881
same,glycan array binding signal (z-score),[8],3.45
same,glycan array binding signal (z-score),[9],1.51
same,glycan array binding signal (z-score),[10],-0.706
same,glycan array binding signal (z-score),[11],0.056
same,glycan array binding signal (z-score),Gal(a1-3)Gal(b1-4)GlcNAc,-0.724
same,glycan array binding signal (z-score),[12],0.243
same,glycan array binding signal (z-score),Gal(a1-4)Gal(b1-4)Glc,2.7
same,glycan array binding signal (z-score),Gal(b1-3)GalNAc,-0.097
same,glycan array binding signal (z-score),Gal(b1-3)GalNAc(b1-3)Gal,3.02
same,glycan array binding signal (z-score),[13],-1.06
same,glycan array binding signal (z-score),[14],-0.157
same,glycan array binding signal (z-score),[15],2.88
same,glycan array binding signal (z-score),[16],0.651
same,glycan array binding signal (z-score),[17],7.5
same,glycan array binding signal (z-score),[18],-0.016
same,glycan array binding signal (z-score),[19],0.798
same,glycan array binding signal (z-score),[20],1.43
same,glycan array binding signal (z-score),Gal3S(b1-4)Glc6S,0.366
same,glycan array binding signal (z-score),GalNAc(a1-3)Gal,-0.979
same,glycan array binding signal (z-score),GalNAc(b1-3)GalNAc,0.839
same,glycan array binding signal (z-score),GalNAc(b1-4)Gal(b1-4)Glc,2.57
same,glycan array binding signal (z-score),[21],3.58

# From the supplement of paper PMC8728848
